# Compound activity from PubChem BioAssay.
# Pf growth 96h: inhibits malaria parasite growth, 96 h. P. falciparum luciferase reporter growth, 96 h. Potency, µM (highest dose often 28.7 µM), for inactives: at the top dose activity change, negative = inhibition, usual class: inhibitors. hit rate 6.9% among 320,000. AID 504834; note: potency is the fitted concentration of half-maximal effect; % is set by controls: 0 for no effect and ±100 for the full control effect
#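 Plates of compound plus infected erythrocytes (2% hematocrit, 0.05% parasitemia final) incubate 96 hours, 37 C, 5% CO2. Detection reagent added; reduced luminescence from the parasites' luciferase reporter flags inhibition.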
# Pf growth 48h: P. falciparum growth inhibition at 48 hours (one generation); hit rate 5.9% among 310,000; P. falciparum luciferase growth in erythrocytes, 48 h; Potency, µM (titrated, usually from 28.7 µM), without a hit: at the top dose activity change, negative = inhibition, hits mostly inhibitors; note: potency is the fitted concentration of half-maximal effect; % is set by controls: 0 for no effect and ±100 for the full control effect
#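 First compound was added to culture medium, then infected red cells at 0.1% parasitemia and 2% hematocrit (final). After incubation at 37 C under 5% CO2, luciferase detection reagent was dispensed and light output recorded.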
# AMA1 RON2 block: inhibitors of Plasmodium falciparum AMA1-RON2 interaction. AlphaScreen AMA1-biotinylated RON2 peptide binding. Potency, µM (top dose mostly 58.2 µM), for the others: top-dose activity change, negative = inhibition, actives largely listed as inhibitors. hit rate 0.2% among 360,000. AID 720542;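 note: potency is the fitted concentration of half-maximal effect; 0% = vehicle wells and -100% = peptide control; nearly all actives have a fitted effect of over 45% in size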
#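 AMA1 (3D7) with his tag at 25 nM final met compounds first, then biotinylated RON2 peptide at 25 nM; detection used donor plus acceptor beads, 10 µg/mL apiece, read by AlphaScreen after 30 min at room temperature.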
# Shiga toxin inh: Shiga toxin inhibition; Vero cells, Shiga toxin protein synthesis inhibition reporter; inhibition, % at 38.7 µM; hit rate 9.2% among 290,000; AID 2315; in the data active = inhibition mostly above about 28%, no sharp cut-off; inactive = mostly below about 43%; note: 0% is about no effect
# HCV inh: HCV inhibition; Huh7.5.1 HCVcc-Cre infection, luciferase reporter, 44 h; Potency, µM (top dose mostly 41.8 µM), inactives show at the top dose activity change, negative = inhibition, actives largely listed as inhibitors; hit rate 3.4% among 340,000; note: potency is the fitted concentration of half-maximal effect; % is set by controls: 0 for no effect and ±100 for the full control effect
#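 Infectious HCV cell culture screen: compound-treated cells (1,000/well, pre-plated 4 h) are infected with HCVcc-Cre at roughly 0.5 moi and grown 44 h. Infection is quantified by luciferase signal after 15 min substrate incubation at room temperature.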
# Cycloheximide cs: counter-screen for Shiga toxin inhibitors: cycloheximide protein synthesis inhibition; cell reporter, cycloheximide protein synthesis inhibition counterscreen; max response, %; hit rate 12% among 300,000; in the data active = max response mostly above about 13%, no sharp cut-off; inactive = mostly below about 14%; note: read at 38.3 µM for the half of the compounds with a filed dose; 0% is about no effect
# Numbers without * were called inactive; i = inactive; ? = inconclusive; . = no result shown; [ ] = another dose, or the depositor's remark. Only some compounds are listed: those with a hit (about 21% of all), similar ones and a draw of the others. Unless noted, calls come from the whole dose curve; as a rule, active = well fitted curve in the direction sought with a large enough effect; inconclusive = small, poorly fitted or top-dose-only effect, or another doubt; inactive = no such curve, though single readings can be large; an effect the other way counts as inactive or inconclusive.
SMILES,Pf growth 96h,Pf growth 48h,AMA1 RON2 block,Shiga toxin inh,HCV inh,Cycloheximide cs
O=C(c1cc(-c2cccc(O)c2)on1)N1CCCC1,4.9%,235.3%,-13.9%,62.0*,6.8%,37.4*
CC(C)(C)n1nc2c(c1NC(=O)Cc1ccc([N+](=O)[O-])cc1)CS(=O)(=O)C2,-1.8%,?,18.9%,-5.2,27.1%,0.4
O=C(CNCCc1ccc(F)cc1)Nc1cc(F)ccc1F,9.2%,.,-0.7%,-1.2,8.4%,2.6
CC(=O)NC(CC(=O)OCC(=O)N1CCc2ccccc21)c1ccccc1 (configuration not stated),-26.7%,.,1.2%,-3.3,-1.1%,-3.7
CCCCn1c(=O)[nH]c2nc3cc(NC(C)=O)ccc3nc2c1=O,2.3%,14.7µM*,4.9%,4.7,14.1%,6.6
Cc1ccc(NC(=S)NCc2cccs2)cc1,7.5%,.,-2.7%,8.6,-3.7%,31.3*
Cc1ccc(O)c(NC(=O)/C=C/C(=O)O)c1,0.0%,?,20.1%,-7.3,9.0%,1.2
CCC(C(=O)NC1CCCC1)n1c(-c2cc3ccccc3[nH]2)nc2ccccc21 (configuration not stated),.,.,69.9%,.,.,.
Cc1nc2c(ccc3nc(NC(=O)Cc4cccc5ccccc45)sc32)s1,?,?,-4.9%,-7.1,?,-3.9
Cc1ccc(NC(=O)c2ncn(CCCNCC(C)c3ccccc3)n2)cc1C (configuration not stated),.,.,-3.3%,.,?,.
COc1ccc(Cc2nnc(NC(=O)Nc3ccc(F)cc3)s2)cc1OC,6.3%,3.3%[0.00184 µM],21.5%,3.7,-7.4%,-0.7
CCOC(=O)C1(C)CCCN(C(=O)c2c(F)cccc2F)C1 (configuration not stated),.,.,-6.4%,.,.,.
Nc1ccccc1SCC(=O)N1CCc2ccccc21,?,63.4%,-7.9%,67.2,?,41.0*
COc1cc(-c2noc(C)c2C#Cc2ccc(N)cc2)cc(OC)c1OC,?,-0.2%,-20.5%,12.2,2.24µM*,14.1*
O=c1c2cccc3c(N4CCOCC4)ccc(c32)c2nc3ccccc3n12,83.0%,30.8%,.,73.0*,?,29.2*
CNC(=O)OCc1nc(SC2CCCCO2)n(C)c1COC(=O)NC (configuration not stated),.,.,22.3%,.,.,.
Cc1ccc(NC(=O)Cn2nnc(-c3ccccc3NC(=O)c3cccs3)n2)cc1,.,13.1µM*,26.5%,-4.5,?,13.0
COc1ccc(NS(=O)(=O)c2cc([N+](=O)[O-])ccc2N/N=C/c2c(C)[nH]c3ccccc23)cc1,.,.,-9.6%,.,11.2µM*,.
Cc1cccn2c(=O)c3cc(C(=O)NCCc4ccccc4)c(=N)n(CC4CCCO4)c3nc12 (configuration not stated),29.1%,2.33µM*,-5.6%,-5.6,-2.6%,-0.6
COc1cc2c(C(=O)NCc3ccccn3)cn(C)c(=O)c2cc1OC,-6.1%,17.6%,14.0%,-4.2,2.2%,-3.5
Cc1cc(-c2ccccc2)c2ccc(NC(=O)C(C)(C)C)nc2n1,?,?,3.1%,.,1.2%,-5.3
O=C(Cn1c(=O)oc2ccccc21)NCC1COc2ccccc2O1 (configuration not stated),18.1%,2.6%,23.9%,-4.5,1.8%,-4.0
Oc1ccccc1Nc1nc(-c2ccccc2O)nc2ccccc12,1.31µM*,1.04µM*,0.1%,3.1,?,9.5
Cc1ccc(C(C)C)c(OCc2ccc(C(=O)N/N=C/c3ccc(O)c(O)c3)cc2)c1,?,?,19.8%,59.3*,?,13.8*
